# According to PubChem BioAssay AID2283186 (EPA ToxCast):
# Calls of active or inactive are those of the source. The calls were made as follows: active = hit-call score of the fitted dose curve at least 0.9, where 1 is the maximum; inactive = score below 0.9.
# Biological target: human p21 Activated Kinase 2 (PAK2), PAK2 (gene 5062) (UniProt Q13177)
# Assay: NVS_ENZ_hPAK2: NovaScreen (NVS) Enzymatic Assay for human p21 Activated Kinase 2 (PAK2)
# Protocol: NVS_ENZ_hPAK2 is a biochemical, single-readout assay that uses extracted gene-proteins in a cell-free assay. Measurements were taken 1 hour after chemical dosing in a 384-well plate.NVS_ENZ_hPAK2 is one of one assay component(s) measured or calculated from the NVS_ENZ_hPAK2 assay. It is designed to make measurements of enzyme activity, a form of enzyme reporter, as detected with fluorescence intensity signals by Fluorescence and electrophoretic mobility shift technology.Data from the assay component NVS_ENZ_hPAK2 was analyzed into 1 assay endpoint. This assay endpoint, NVS_ENZ_hPAK2, was analyzed in the positive analysis fitting direction relative to DMSO as the negative control and baseline of activity. Using a type of enzyme reporter, loss-of-signal activity can be used to understand changes in the enzymatic activity as they relate to the gene PAK2. Furthermore, this assay endpoint can be referred to as a primary readout, because this assay has produced multiple assay endpoints where this one serves a enzymatic activity function. To generalize the intended target to other relatable targets, this assay endpoint is annotated to the kinase intended target family, where the subfamily is serine/threonine kinase. […]
# human p21 Activated Kinase 2 (PAK2), PAK2 (gene 5062), sequence (Q13177 whole entry, looked up): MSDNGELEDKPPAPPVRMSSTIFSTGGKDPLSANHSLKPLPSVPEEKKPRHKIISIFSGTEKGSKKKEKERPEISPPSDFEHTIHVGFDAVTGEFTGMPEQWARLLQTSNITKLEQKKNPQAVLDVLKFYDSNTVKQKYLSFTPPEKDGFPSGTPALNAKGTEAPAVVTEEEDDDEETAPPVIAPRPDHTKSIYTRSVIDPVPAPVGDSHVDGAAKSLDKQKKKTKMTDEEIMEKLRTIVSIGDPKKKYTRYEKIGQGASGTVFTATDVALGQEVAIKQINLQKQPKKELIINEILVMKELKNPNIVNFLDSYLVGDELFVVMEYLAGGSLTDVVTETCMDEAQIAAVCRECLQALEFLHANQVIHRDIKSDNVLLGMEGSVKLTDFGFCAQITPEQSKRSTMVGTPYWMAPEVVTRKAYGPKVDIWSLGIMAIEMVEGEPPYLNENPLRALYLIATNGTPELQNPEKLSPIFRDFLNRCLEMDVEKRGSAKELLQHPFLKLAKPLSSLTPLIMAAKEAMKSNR
row,SMILES,outcome
1,CC(C)(c1ccc(O)cc1)c1ccc(O)cc1,inactive
2,COCCO,inactive
